{"source": "the supplement of paper PMC6555819"}
{"system": "PPARg:RXRa 270nM:90nM, anti-RXR (NR concentration 270 nM, RXRa partner concentration 90 nM)", "assay": "PBM binding z-score (relative to random genomic background probes); higher = stronger binding; sequences stand for … in GC…GCGATTGACAGCGTAGAATGAAGG", "in_short": "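Regression normalization was applied to scanned fluorescence from custom Agilent 4×180K protein-binding microarrays. Before scanning, arrays were incubated 1 h with ligand-free nuclear receptor dimers, and binding was detected with antibodies against each partner (one per run). Binding z-scores use the random background probes as reference.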"}
{"sequence": "CGAACTAGGTCAGCCAGGACAGTGAATACATTGA", "PBM binding z-score": 5.28}
{"sequence": "GGTGCTAGGTCAGGTTGGTCAGCTAACGGGTACG", "PBM binding z-score": 1.8}
{"sequence": "CCTCGGAGGACAGAAGGTAAGAGCTGTCCGCTTT", "PBM binding z-score": -0.815}
{"sequence": "TCTTGTAGAGCAACAGGAGGTTAAGAAAGATCGA", "PBM binding z-score": 0.587}
{"sequence": "TGATATAGGTAATACAGGTGAAAGTCGGCATCTA", "PBM binding z-score": 2.3}
{"sequence": "GCTGCTAGGTCAGGTTGGTCAGCTGACGGGTACG", "PBM binding z-score": 1.04}
{"sequence": "GATACAGGGTCATGGCCAGAGTACGCGTATTGAT", "PBM binding z-score": 6.38}
{"sequence": "CCTACTGGGCCAAAGGTCACTGATTCCAATGCTC", "PBM binding z-score": 10.6}
{"sequence": "GCGATTGGGGCATCAGCAGGTTACCATAACTTAA", "PBM binding z-score": -0.0261}
{"sequence": "GCTTACGCGTCAAAGGTTATAGCATGAATAGAAT", "PBM binding z-score": 3.84}
{"sequence": "TCGAGCAGGCCAGAGGGTCACTCAAGAGGTACGG", "PBM binding z-score": 1.6}
{"sequence": "CCTGCTAGGTCAATGGTCAGATAAAGCAGCTCGC", "PBM binding z-score": 5.1}
{"sequence": "AGAACGAGGGCACGCTTAGTTGATAGCAGAGTAG", "PBM binding z-score": 1.86}
{"sequence": "TCTGCTAGGTCAAGGATGGTCAGCTAATCTGCTA", "PBM binding z-score": 3.21}
{"sequence": "TCGAGTAGGTTAATCGGGGCATTCAGCCAACATA", "PBM binding z-score": 1.54}
{"sequence": "CGTCCAAGGTCAAGGTCATTGAAAGAGACTCGAA", "PBM binding z-score": 6.7}
{"sequence": "TTACCAAGGTGAGAGGTCGTTGATGCACGCCTTG", "PBM binding z-score": 6.4}
{"sequence": "CCTAGCAGGCCAATCTGGGTCACTAAAGGCTTGA", "PBM binding z-score": 1.83}
{"sequence": "CGTCCAAGGTTAGCAGGTCAGTGAAAGCGACGTG", "PBM binding z-score": 2.08}
{"sequence": "CGTCCAAGGTCAATGCTCGGTCAGTGAAAGCATT", "PBM binding z-score": 3.99}
{"sequence": "CCTAGCAAGCCAATCTGGGTCACTCAAGGCTTGA", "PBM binding z-score": 1.79}
{"sequence": "AGTCTAAGTTCACTAGGTAACGTAAGATTCAGCT", "PBM binding z-score": 3.85}
